According to PubChem BioAssay (NCATS):
Results filed as inconclusive are left out. A number with no mark means an inactive call. Calls of active or inactive are those of the source. Calls come from the whole dose curve; as a rule, active = well fitted cell-killing curve with a large enough effect; inconclusive = small, poorly fitted or top-dose-only effect, or effect the other way; inactive = no such curve, though single readings can be large or run the other way.

assay: Viability qHTS for spleen associated tyrosine kinase inhibitor (SYKi) naive MV4-11 cells (AID 1963823); details: MV4-11 AML viability, CellTiter-Glo luminescence, 72 h; series mostly up to 45 µM; note: nearly all actives have a fitted effect of over 40% in size
In short: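 In this viability screen, compounds acted on SYK inhibitor naive MV4-11 cells for three days (72 hr, 37 C). Remaining viable cells were measured by CellTiter-Glo luminescence following a 10 min room-temperature development.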
Potency is the fitted concentration of half-maximal effect.

| Compound | Potency | viability (% of control) |
| --- | --- | --- |
| COC(=O)N[C@H](C(=O)N1CCC[C@H]1c1ncc(-c2ccc(-c3ccc(-c4cnc([C@@H]5CCCN5C(=O)[C@@H](NC(=O)OC)C(C)C)[nH]4)cc3)cc2)[nH]1)C(C)C | 18.6 µM (active) |  |
| NS(=O)(=O)c1ccc(N=Nc2c(O)[nH]c3ccc(Br)cc23)cc1 | 0.13 µM (active) |  |
| C=C1[C@H](OC(C)=O)[C@H]2[C@@H](OC(C)=O)[C@](C)(OC(C)=O)C[C@]2(OC(C)=O)C(=O)[C@H](C)/C=C/C(C)(C)C(=O)[C@H](OC(=O)C(C)C)[C@H]1OC(C)=O | inactive |  |
| CC1(C)CC2C3=CCC4C5(C)CCC(OC6OC(CO)C(O)C(OC7OC(CO)C(O)C(OC8OC(CO)C(O)C(OC9OC(COC%10OC(CO)C(O)C(O)C%10O)C(O)C(O)C9O)C8O)C7O)C6O)C(C)(C)C5CCC4(C)C3(C)CCC2(C(=O)O)CC1O (stereo not drawn) |  | 81.7% [at 9.25 µM] |
| O=C(/C=C/c1ccc(O)c(O)c1)O[C@H]1[C@@H]2C=CO[C@@H](O[C@@H]3O[C@H](CO)[C@@H](O)[C@H](O)[C@H]3O)[C@@H]2[C@@]2(CO)O[C@@H]12 | inactive |  |
| CCCCCCc1cccc(NC(=O)[C@H](N)CCP(=O)(O)O)c1 |  | 90.5% [at 9.25 µM] |
| CC1OC(OC2C(O)C(OC3CCC4(C)C(CCC5(C)C4CC=C4C6CC(C)(COC7OC(CO)C(O)C(O)C7O)CC(O)C6(C)CCC45C)C3(C)C)OC(C(=O)O)C2O)C(O)C(O)C1OC1OCC(O)C(O)C1O (stereo not drawn) |  | 54% [at 9.25 µM] |
| C/C(=C\CCC(C)C1CC(O)C2(C)C3CCC4C(C)(C)C(OC5OCC(O)C(O)C5O)CCC45CC35CC(O)C12C)C(=O)O (stereo not drawn) | inactive |  |
